miR-21 act: qHTS Assay for Modulators of miRNAs and/orActivators of miR-21 | Potency, µM (top dose mostly 38.3 µM), without a hit: at the highest dose activity change, positive = activation, hits mostly activators | HeLa miR-21 FLuc reporter, luciferase, 48 h | AID 2288, 2010 | 340,000 tested, under 10 active;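 further: % of control where 0% means no effect; miR-21 action dims this reporter so a rising signal means less miR-21 action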
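HeLa cells stably expressing CMV-driven firefly luciferase with a downstream miR-21 binding sequence, endogenously expressing miR-21, were treated with titrations (up to about 40uM final) for 48 hours at 37 degree Celsius. Luciferase luminescence was read after lysis.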
p53 reactivation: qHTS assay for re-activators of p53 using a Luc reporter. H1299 p53-A138V BP100-luciferase reporter, luminescence, 24 h. Potency, µM (series often up to 92.2 µM), for the others: top-dose activity change, positive = activation, hits mostly activators. actives 0.063% (n = 320,000); further: potency means the concentration at half of the fitted maximal effect; % of control where 0% means no effect; nearly all actives have a fitted effect of over 45% in size
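H1299 (p53-null), stable ts p53-A138V + BP100-Luc; 1000 cells/well, Opti-MEM/10% FBS; cpd 4 pt, 1:5; 24 h, 37 deg C, 5% CO2; detection reagent 10 min RT; luminescence.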
BRCA1 expr act: qHTS Assay to Identify Small Molecule Activators of BRCA1 Expression. Potency, µM (highest dose often 46.1 µM), for the others: at the top dose activation, usual class: activators. actives 1.1% (n = 380,000). MCF7-BRCA1-FFLuc reporter, luminescence, 48 h; response scale: scaled: vehicle 0%, 10 µM genistein 100%; further: potency means the concentration at half of the fitted maximal effect; nearly all actives have a fitted effect of over 80% in size
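Using MCF7 cells harboring a BRCA1 firefly luciferase reporter, plated 2 h before compound pinning, the screen measured luminescence after 48 h incubation. Responses were normalized to DMSO and 10 microM genistein, then fitted for concentration-effect.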
Apoferritin bind: qHTS Assay for Identification of Novel General Anesthetics | Ferritin light chain (Equus caballus), P02791 | apoferritin/1-aminoanthracene competitive binding, fluorescence | Potency, µM (series often up to 77.5 µM), without a hit: at the top dose activity change, negative = displacement, usual class: inhibitors | actives 0.074% (n = 350,000); further: potency means the concentration at half of the fitted maximal effect; on the % scale 0 is the no-effect control and ±100 the full control effect; nearly all actives have a fitted effect of over 20% in size
Target sequence (P02791 2-175 limits assumed): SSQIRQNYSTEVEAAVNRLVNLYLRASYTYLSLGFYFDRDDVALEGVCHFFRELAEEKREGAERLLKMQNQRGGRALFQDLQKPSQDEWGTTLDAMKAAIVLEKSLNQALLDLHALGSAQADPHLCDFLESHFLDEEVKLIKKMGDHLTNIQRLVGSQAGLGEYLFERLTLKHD
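Concentration-response curves derived by four-parameter Hill fitting of normalized fluorescence, where compounds displaced 1-AMA from 10 uM horse apoferritin following a brief 10 min room-temperature incubation; propofol titration acted as positive control.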
Numbers without * were called inactive; ? = inconclusive; nt = not tested or not shown. In the library only some 1.1% were active in any assay of this set; here they are far more common. The call rests on the fitted dose curve; in most records, active means well fitted curve in the direction sought with a large enough effect; inconclusive means small, poorly fitted or top-dose-only effect, or another doubt; inactive means no such curve, though single readings can be large; an effect the other way counts as inactive or inconclusive.

SMILES	miR-21 act	p53 reactivation	BRCA1 expr act	Apoferritin bind
Cc1ccc(C(=O)Cn2nnc3ccccc32)cc1	-64%	22%	4.5µM*	-15%
COc1cccc(C(O)c2nc(-c3cccc(C#N)c3)cs2)c1 (stereo unspecified)	nt	nt	-3%	nt
CCOC(=O)c1cc2c(=O)n3ccccc3nc2n(CC2CCCO2)c1=NC(=O)c1cccc(C)c1 (stereo unspecified)	17%	nt	nt	109%
Cc1ccc(/C=C/C(=O)NCc2cccs2)c(C)c1	-62%	6%	10µM*	-5%
Cc1c(C(=O)NCC(c2ccc(Cl)cc2)N2CCOCC2)oc2ccccc12 (stereo unspecified)	5%	nt	nt	-20%
Cc1ccc(Nc2ncccc2C(N)=O)cc1[N+](=O)[O-]	-89%	?	5.6µM*	6%
O=C(c1ccco1)n1nc(-c2ccccc2)nc1SCc1ccccc1	-25%	18%	2.8µM*	-17%
Cn1c(SCc2ccccc2)nnc1-c1c[nH]c2ccccc12	-50%	7%	11µM*	1%
C[C@H](O)[C@@H]1C(=O)N2CCc3ccc(-c4ccccc4)cc3[C@@H]2C[C@@H]1N(C)C(=O)c1ccco1	nt	nt	3%	nt
CCOc1ccc(-c2n[nH]c(C(=O)NN)c2C)cc1	-52%	?	10µM*	-4%
N=c1oc2cc(O)ccc2cc1C(=O)Nc1ccc(F)cc1	18%	21%	1.6µM*	77%
C=C(C)CSc1nncn1/N=C/c1ccc(OC)cc1	-69%	?	7.9µM*	13µM*
CCOc1ccc(NC(=O)Cn2nnc3c(cnn3-c3ccc(F)cc3)c2=O)cc1	14%	4%	9%	-13%
C=CCSc1nnc(NC(=O)C2CSC3(C)CCC(=O)N23)s1 (stereo unspecified)	nt	2%	0%	nt
CCOC(=O)C1=CN(Cc2ccco2)S(=O)(=O)NC1c1ccc(Br)cc1F (stereo unspecified)	nt	-8%	-2%	nt
C/C(=C\C(=O)OCCCCCCCCC(=O)O)C[C@@H]1OC[C@H](C[C@@H]2O[C@H]2[C@@H](C)[C@H](C)O)[C@@H](O)[C@H]1O	nt	nt	4%	nt
CCCOc1ccccc1NC(=O)/C=C/c1ccc(OC)c(S(=O)(=O)N2CCOCC2)c1	nt	nt	-24%	nt
CS(=O)(=O)NCCCNc1ccc(C(F)(F)F)cc1[N+](=O)[O-]	-16%	-2%	12%	-6%
CCCCC(=O)Nc1ccc(OCc2cc(=O)n3c(C)csc3n2)cc1	-10%	nt	5%	1%
Cn1ccc(C(=O)Nc2ccc(Br)cc2Br)n1	-70%	?	2.2µM*	-14%
O=C1C(=Cc2cccs2)C(=O)c2ccccc21	-14%	9%	-10%	-14%
Cc1cc(OCc2cc(C(=O)N(C)CC3CCOCC3)no2)cc(C)c1Cl	-28%	?	?	?
C/C(=N\NC(=O)c1ccc(O)cc1)c1cccc(NC(=O)c2ccc(Cl)cc2)c1	nt	nt	5.6µM*	nt
N#Cc1cccc(-c2csc(C(O)c3ccc(F)cc3)n2)c1 (stereo unspecified)	nt	nt	7.9µM*	nt
COc1ccc(-c2cn3nc(N4CCC(C(=O)Nc5ccccc5OC)CC4)sc3n2)cc1	-15%	nt	nt	-7%
SMILES	miR-21 act	p53 reactivation	BRCA1 expr act	Apoferritin bind
CCOc1ccc(CNc2ccc3c(c2)nc(C)n3C)cc1	-28%	14%	11µM*	-8%
COc1ccc(C2=NCN(c3ccc(C)cc3)C(=S)N2)cc1	-44%	11%	4µM*	-7%
Cc1cc(OCc2cc(C(=O)N(C)C(C)c3ccccn3)no2)cc(C)c1Cl (stereo unspecified)	-52%	?	11µM*	?
O=C1CC(NC2CCN(C(=O)c3cccc(F)c3)CC2)C(=O)N1 (stereo unspecified)	4%	7%	-9%	4%
Cc1cc(C)c2c(CC(=O)N(Cc3ccc(Cl)cc3)Cc3ccco3)coc2c1	10%	nt	nt	36%
O=C(CCCc1ccccc1)NC12CC3CC(CC(C3)C1)C2	-66%	nt	2.8µM*	?
Nc1ccc(C#Cc2ccc3c(=O)c4ccccc4oc3c2)cc1	-43%	11%	10µM*	-9%
CC(=O)Cn1cnc2c(sc3nc(C)cc(C)c32)c1=O	-20%	13%	11µM*	14%
S=C(NCCc1ccccc1)Nc1ccc(Cl)cc1	-35%	?	?	-11%
CC(C)NC(=O)CNc1ccc(C(F)(F)F)cc1[N+](=O)[O-]	2%	8%	-26%	-12%
Cc1ccc(N2CN=C(c3ccccc3)NC2=S)cc1	-43%	23%	11µM*	-19%
O=C(N/N=C/c1ccncc1)c1cccs1	-60%	-6%	13µM*	1%
O=C(Cc1ccccc1)n1nc(-c2ccco2)nc1SCc1ccccc1	-51%	14%	11µM*	?
C/C(=N\NC(=O)c1c(Cl)cnn1C)c1cccc(NC(=O)c2ccc(C)cc2)c1	-34%	16%	6.3µM*	-7%
O=C(CSc1ccc(Cl)cc1)Nc1ccc(N2CCN(c3ccccc3)CC2)c(F)c1	3%	1%	-6%	-7%
CCc1nc(SCc2ccc(OC)cc2)n[nH]1	-37%	?	11µM*	0%
O=C(NCCn1ccc2ccccc21)c1ccc2c(c1)OCO2	-43%	?	2.5µM*	-9%
CC(C)C(=O)Nc1ccc(-c2csc(-c3ccccc3)n2)cc1	-62%	12%	5µM*	-6%
CC1CCC(NC(=O)C2(C)Cc3ccccc3C(=O)N2Cc2ccc(F)cc2)CC1 (stereo unspecified)	0%	nt	nt	-5%
O=C(/C=C/c1cccc(Oc2ccccc2)c1)N1CCOCC1	-53%	20%	8.9µM*	-8%
Cc1ccccc1-c1noc(-c2ccc(N3CCCC3)c([N+](=O)[O-])c2)n1	-26%	nt	17%	-5%
CCOC(=O)c1ccc(NS(=O)(=O)c2cn(C)c(C)n2)cc1	-6%	nt	-6%	2%
Cc1ccsc1CCNC(=O)C1CCC(=O)N(CCc2cccc(F)c2)C1 (stereo unspecified)	-59%	?	7.9µM*	-6%
CCc1nnc(NC(=O)CSc2ccc(-c3ccc(C)cc3)nn2)s1	-36%	-2%	11µM*	-10%
COc1ccc2sc(C)cc(=O)c2c1	nt	nt	15%	nt
SMILES	miR-21 act	p53 reactivation	BRCA1 expr act	Apoferritin bind
CCC(=O)NCCc1nc2cc(NC(=O)COc3ccccc3)ccc2n1C	-45%	?	8.9µM*	13%
CC(C)(C)N1[C@@H](CC(=O)O)c2cc(C(F)(F)F)ccc2S1(=O)=O	nt	nt	11%	nt
CCCCCCCCCCCCCCCC[n+]1cccc(C(=O)N(CC)CC)c1	?	3%	-25%	16µM*
Cc1ccc(C2=Nc3cccnc3C(c3ccccc3)=NN2)cc1	-13%	12%	6.3µM*	-11%
O=C(CCNC(=O)c1ccc([N+](=O)[O-])cc1)NCCC1=CCCCC1	nt	9%	-13%	nt
Cc1ccc2oc(=O)c(/C=C(\O)c3ccccc3)nc2c1	-51%	?	7.1µM*	-23%
Fc1ccc(-c2cn3cc(Cc4ccccc4)sc3n2)cc1	29%	nt	nt	3%
C=CCSc1nn2c(=O)c3ccccc3nc2s1	-34%	19%	2.8µM*	-23%
Cc1n[nH]c(=S)n1/N=C/c1ccc(OCc2ccc(Cl)cc2)cc1	-17%	14%	5µM*	-19%
CCc1cccc(CC)c1NC(=O)CCCSc1nc2ccccc2s1	-4%	-11%	-45%	-1%

Compound activity from PubChem BioAssay.
